# The OligoGym collection
# Molecular target: TM4SF4
# Test: pooled miR-30 sensor sort-seq; sequence = guide strand
# Conditions: shRNA
# Also: reference of the scale not given here.
row,Sequence,sensor-assay potency score (higher = more potent)
1,AAGATCATCAAGACACCGCTTC,0.685
2,ATTGAGATAATCCCCGTCGTGG,-0.0711
3,TCGTGGAGGTGAACATCGCAAA,-1.55
4,TTGTCATCTATCACTTTTCCTC,-0.799
5,TTGACCACCTGGATGGCGCAGA,-0.376
6,AACATCGCAAATCGCTTCCCAC,-1.03
7,TTGTTGATTGAAATGGCTGAGA,-0.818
8,TTTTCTAAGCTTTATCAGCTAG,-0.744
9,TTTGAAAATAACAAAATTCTAA,-0.879
10,TAAACGAGTATCCAGCTCCCAA,-1.07

# Molecular target: TM7SF2
# Test: as above
# Conditions: shRNA
row,Sequence,sensor-assay potency score (higher = more potent)
1,TTTGAAGTCGAAGAAACAGATA,-1.28
2,TATTTGAAGTCGAAGAAACAGA,-0.986
3,TTGTCCTTCAATTCCTGCCCCT,-0.137
4,TTGAGTCCCAAGTGTGTCGAGG,-0.705
5,TCATGTGTGATATCCATGGTGG,-0.309
6,TTGATGAGGCAGATGACAGAGG,-0.497
7,AGATGTAGTAACCAGTAGCATT,-2.06
8,TTTCGGAAAGTGTTTTTCTGGG,-0.966
9,TTCATGTAGAGAAAGAGGCTGA,0.647
10,TAGAGATGGTCTCAAGCCCAGC,-1.47
11,TACTTCTGCAGGCACTGCCGCT,-1.41

# Molecular target: TMCC3
# Test: as above
# Conditions: shRNA
row,Sequence,sensor-assay potency score (higher = more potent)
1,TATTTTATTCTTGCTAGTCTTT,-0.521
2,TTGCACTTAATTTGAATCCAGG,-0.313
3,TTGTTCACGATGGTAGCGCTGC,-0.609
4,TTGAAAACGAACACAGGTGGAG,0.022
5,TAATGTTAAAGTCACAGTCTGA,-0.348
6,TTAAAGTGTAACAAAACCCCTC,-0.0862
7,TTCTCTCTTAAACTGCACCTTC,0.0499
8,TTTGACCTTGTGGAAGTCCAGG,-0.907
9,TTGGGTATCCTTGATCTCCCTC,0.381
10,TACCTTTAGAATTTTTTGCTTC,-0.127
11,TTGCTTGATACGTCCCGCCTGC,-0.167
12,TTATTGAAAACGAACACAGGTG,-0.162

# Molecular target: TMCO6
# Test: as above
# Conditions: shRNA
row,Sequence,sensor-assay potency score (higher = more potent)
1,TTTTCTGCAACATTGCACAGAA,0.104
2,AACATTTGTAGCATGTGCTGAG,0.662
3,AACATTGCACAGAACTGTGAGC,-0.57
4,TTTGTAGCATGTGCTGAGGGAG,-0.612
5,TTTCTCAGCAGCCTCTTGCTGA,-0.697
6,TACTGGACAAACAAGCTTGATG,-0.998
7,TTGCAACATTTGTAGCATGTGC,-0.588
